Results from PubChem BioAssay AID1508637 (National Center for Advancing Translational Sciences (NCATS), 2021).
Results filed as inconclusive are left out. The source made the active and inactive calls. Calls come from the whole dose curve; as a rule, active = well fitted inhibition curve with a large enough effect; inconclusive = small, poorly fitted or top-dose-only effect; inactive = flat fitted curve, though single readings scatter. Starred links: 1 amine or outer side, 2 acyl side, 3 side chain; linkers in the order of their positions; H or OH if unused. Positions of bridges follow the written chain, without caps; N, C: chain ends. Non-standard residues stand in square brackets, D forms with d. Residues, ends and D or L forms follow the SMILES beside them. Chains are numbered I, II in the order given. ξ: configuration not given here. *: point of attachment. Actinocin(9to1) = Cc1c2oc3c(C)ccc(C(=O)[*:1])c3nc-2c(C(=O)[*:2])c(N)c1=O; ξNMeV = CNC(C(=O)O)C(C)C; Cbz = O=C(OCc1ccccc1)*; Nva = CCC[CH](N)C(=O)O; ξV = CC(C)C(N)C(=O)O; Sar = CNCC(=O)O

Experiment: qHTS for characterization and localization of zebrafish homologs of the human ABCB1 multidrug transporter: empty vector transfected cells
Settings: empty vector transfected control cells, CellTiter-Glo luminescence viability, 72 h; series mostly up to 46.1 µM
Text: The zebrafish has emerged as a potential model to study the blood-brain barrier (BBB) given its similarities with mammalian systems. However, little information has been available with regard to homologous ATP-binding cassette transporters expressed at the zebrafish BBB. Two transporters that are highly expressed at the human BBB are P-glycoprotein (P-gp, encoded by the ABCB1 gene) and ABCG2 (encoded by the ABCG2 gene). In this study, we focus on characterization of P-gp homologs in the zebrafish, which has two genes that are homologous to human ABCB1 - abcb4 and abcb5. We generated stably-transfected cell lines to determine their substrate specificities. […] Zebrafish abcb4 also colocalized with claudin 5 expression in brain endothelial cells.
A high-throughput screen was performed as previously described on empty vector transfected cells, P-gp-overexpressing MDR-19 cells and cells transfected with full-length zebrafish abcb4 (ZF Abcb4) or abcb5 (ZF Abcb5). Briefly, cells were plated into 1536-well plates at a density of 500 cells/well in 5 uL media. P-gp substrate compounds (approximately 90) selected from our previous study were then added at varying concentrations using a 1536-head pin tool (Kalypsis, San Diego, CA) and plates were incubated at 37C in 5% CO2 for 72 h. CellTiter-Glo reagent (Promega) was dispensed into the wells, incubated for 5 min and luminescence was read on a ViewLux instrument (Perkin-Elmer).
Cytotoxic compounds were defined as those that yielded a curve class of -1.1, -1.2, -2.1, -2.2, -2.3, or -2.4, a maximum response of >50% and an AC50 of < 10 uM. All compounds from screening analysis were tested in Vector (empty vector control), MDR-19 (P-gp overexpressing), zebrafish abcb4 (ZF Abcb4) and abcb5 (ZF Abcb5) expression cell lines.
1. Tobie D Lee, Olivia W Lee, Kyle R Brimacombe, Lu Chen, Rajarshi Guha, Sabrina Lusvarghi, Bethilehem G Tebase, Carleen Klumpp-Thomas, Robert W Robey, Suresh V Ambudkar, Min Shen, Michael M Gottesman, Matthew D Hall. A High-Throughput Screen of a Library of Therapeutics Identifies Cytotoxic Substrates of P-glycoprotein. Mol Pharmacol. 2019, Nov;96(5):629-640.

Row | SMILES | Potency
1 | CCS(=O)(=O)c1cccc(-c2cc(C(=O)NC3CCN(C)CC3)c(C)c3[nH]c4ncc(C)cc4c23)c1 | 2350 nM (active)
2 | CC1(C)CC[C@]2(C(=O)OC3OC(CO)C(O)C(O)C3O)CC[C@]3(C)C(=CCC4[C@@]5(C)CC[C@H](OC6OC(C(=O)O)C(O)C(O)C6O)C(CO)(CO)C5CC[C@]43C)[C@@H]2C1 (stereo not given in full) | 2230 nM (active)
3 | Cc1cc(N)c2ccccc2[n+]1CCCCCCCCCC[n+]1c(C)cc(N)c2ccccc21 | 5900 nM (active)
4 | Cc1cc(Nc2cc(N3CCN(C)CC3)nc(Sc3ccc(NC(=O)C4CC4)cc3)n2)n[nH]1 | 6620 nM (active)
5 | CC(=O)C1(O)Cc2c(O)c3c(c(O)c2C(OC2CC(N)C(O)C(C)O2)C1)C(=O)c1c(O)cccc1C3=O (stereo not given) | 41.8 nM (active)
6 | C/C=C1/NC(=O)C2CSSCCC=CC(CC(=O)NC(C(C)C)C(=O)N2)OC(=O)C(C(C)C)NC1=O (stereo not given) | 52.6 nM (active)
7 | CC(C)C[C@H](NC(=O)[C@H](CCc1ccccc1)NC(=O)CN1CCOCC1)C(=O)N[C@@H](Cc1ccccc1)C(=O)N[C@@H](CC(C)C)C(=O)[C@@]1(C)CO1 | 46.9 nM (active)
8 | Oc1ccc(-c2ccc(-c3cc(Nc4cccc(CNC5CC5)c4)n[nH]3)cc2)c(O)c1 | 2960 nM (active)
9 | Cc1c2oc3c(C)ccc(C(=O)N[C@@H]4C(=O)NC(C(C)C)C(=O)N5CCC[C@H]5C(=O)N(C)CC(=O)N(C)C(C(C)C)C(=O)O[C@@H]4C)c3nc-2c(C(=O)N[C@@H]2C(=O)NC(C(C)C)C(=O)N3CCC[C@H]3C(=O)N(C)CC(=O)N(C)C(C(C)C)C(=O)O[C@@H]2C)c(N)c1=O (stereo not given in full) (I: T[ξV]P[Sar][ξNMeV] / II: T[ξV]P[Sar][ξNMeV]; ester I:1-I:C, II:1-II:C; linker I:N-II:N via Actinocin(9to1)) | 7.4 nM (active)
10 | CN(C)CCN(C)C(=O)c1ccc(NC(=O)Nc2ccc(-c3nc(N4CCOCC4)c4ccn(CC(F)(F)F)c4n3)cc2)cc1 | 264 nM (active)
11 | CC(C)(C)c1cnc(CSc2cnc(NC(=O)C3CCNCC3)s2)o1 | 1080 nM (active)
12 | NC(=O)Nc1cc(-c2cccc(F)c2)sc1C(=O)N[C@H]1CCCNC1 | 590 nM (active)
13 | CO[C@H]1/C=C/C=C/C=C/C[C@H](OC(=O)[C@@H](C)NC(=O)C2CCCCC2)[C@H](C)[C@@H](O)/C(C)=C/CCc2cc(O)cc(c2)NC(=O)C1 | 277 nM (active)
14 | CN(C)C/C=C/C(=O)Nc1cccc(C(=O)Nc2ccc(Nc3nccc(-c4cccnc4)n3)cc2)c1 | 18700 nM (active)
15 | COc1cc(C(=O)NC2CCN(C)CC2)ccc1Nc1ncc2c(n1)N(C1CCCC1)CC(F)(F)C(=O)N2C | 41.8 nM (active)
16 | N=C(N)c1ccc(OCCCCCOc2ccc(C(=N)N)cc2)cc1 | 2640 nM (active)
17 | CN(C)c1ccc(C(=C2C=CC(=[N+](C)C)C=C2)c2ccc(N(C)C)cc2)cc1 | 590 nM (active)
18 | CC(C)C[C@H](NC(=O)[C@@H](NC(=O)c1cccc(-c2ccccc2)n1)[C@@H](C)O)B(O)O | 74.3 nM (active)
19 | COc1cc2ncn(-c3cc(OCc4ccccc4C(F)(F)F)c(C(N)=O)s3)c2cc1OC | 1910 nM (active)
20 | CN(C)C1CCN(C(=O)c2ccc(NC(=O)Nc3nc(N4CCOCC4)nc(N4CCOCC4)n3)cc2)CC1 | 469 nM (active)

Row | SMILES | Potency
21 | CCC(C)C(=O)OC1CC(O)C23C4OCC5(C(O)CC2C1(C)C(O)O4)C3C(=O)C(O)C1(C)C(O)(c2ccoc2)CC2OC251 (stereo not given) | 1100 nM (active)
22 | CCCC(C=O)NC(=O)C(CC(C)C)NC(=O)C(CC(C)C)NC(=O)OCc1ccccc1 (stereo not drawn) (Cbz-Leu-Leu-[Nva]-aldehyde; configuration not given here) | 1480 nM (active)
23 | C[C@@H]1O[C@@H](O[C@H]2[C@@H](OC(=O)[C@]34CCC(C)(C)CC3C3=CCC5[C@@]6(C)C[C@H](O)[C@H](O[C@@H]7O[C@H](CO)[C@@H](O)[C@H](O)[C@H]7O[C@@H]7OC[C@@H](O)[C@H](O)[C@H]7O)[C@@](C)(C(=O)O)C6CC[C@@]5(C)[C@]3(C)CC4)OC[C@H](O)[C@@H]2O)[C@H](O)[C@H](O)[C@H]1O[C@@H]1OC[C@@H](O)[C@H](O)[C@H]1O (stereo not given in full) | 1980 nM (active)
24 | C=CCn1c(=O)c2cnc(Nc3ccc(N4CCN(C)CC4)cc3)nc2n1-c1cccc(C(C)(C)O)n1 | 1180 nM (active)
25 | CCC1=CC2CN(C1)Cc1c([nH]c3ccccc13)[C@@](C(=O)OC)(c1cc3c(cc1OC)N(C)[C@H]1[C@@](O)(C(=O)OC)[C@H](OC(C)=O)[C@]4(CC)C=CCN5CC[C@]31[C@@H]54)C2 (stereo not given in full) | 105 nM (active)
26 | CC[n+]1c(-c2ccccc2)c2cc(N)ccc2c2ccc(N)cc21 | 332 nM (active)
27 | CC(=O)O[C@@H]1C[C@H](O)[C@@]23CO[C@@H](O)C1(C)[C@@H]2C[C@@H](O)[C@]1(C)[C@@H]3C(=O)[C@H](OC(C)=O)[C@@]2(C)[C@H](c3ccoc3)C[C@H]3O[C@]321 | 93.5 nM (active)
28 | CN(C)C1CCN(C(=O)c2ccc(NC(=O)Nc3ccc(-c4nc(N5CCOCC5)nc(N5CCOCC5)n4)cc3)cc2)CC1 | 469 nM (active)
29 | CC(NCc1ccc2c(c1)nc(NC(=O)c1ccc(-c3cn[nH]c3)s1)n2CC(C)(C)O)C(C)(C)C (stereo not given) | 332 nM (active)
30 | Cc1nc(Nc2n[nH]c3c2CN(C(=O)N[C@H](CN(C)C)c2ccccc2)C3(C)C)c2sccc2n1 | 41.8 nM (active)
31 | COc1ccc(CC2C(=O)NC(C)C(=O)N(C)C3Cc4ccc(cc4)Oc4cc(ccc4OC4OC(CO)C(O)C(O)C4O)CC(C(=O)NC(C)C(=O)NC(C)C(=O)N2C)N(C)C3=O)cc1 (stereo not given) | 88.8 nM (active)
32 | C[C@@H](Oc1cc(-n2cnc3ccc(CN4CCN(C)CC4)cc32)sc1C(N)=O)c1ccccc1C(F)(F)F | 37.2 nM (active)
33 | CC[C@@H]1C(=O)N(C)c2cnc(Nc3ccc(C(=O)NC4CCN(C)CC4)cc3OC)nc2N1C1CCCC1 | 46.9 nM (active)
34 | CCc1c(O)cc(O)c(C(=O)c2ccc(OCCN3CCOCC3)c(OC)c2)c1CC(=O)N(CCOC)CCOC | 743 nM (active)
35 | Cc1cc(Nc2cc(NC(=O)c3c(Cl)cccc3Cl)ccn2)nc(N)n1 | 4180 nM (active)
36 | Cn1cc(-c2[nH]c3cc(NC(=O)[C@H](N)C4CCCCC4)cc4c3c2C=NNC4=O)cn1 | 418 nM (active)
37 | CCCCc1nc2cc(C=CC(=O)NO)ccc2n1CCN(CC)CC | 3320 nM (active)
38 | CN(c1ncccc1CNc1nc(Nc2ccc3c(c2)CC(=O)N3)ncc1C(F)(F)F)S(C)(=O)=O | 4180 nM (active)
39 | CC(C)C[C@@H](C=O)NC(=O)[C@H](CC(C)C)NC(=O)[C@H](CC(C)C)NC(=O)OCc1ccccc1 (Cbz-Leu-Leu-Leu-aldehyde) | 1320 nM (active)
40 | COCCn1c2c([n+](Cc3cnccn3)c1C)C(=O)c1ccccc1C2=O | 16.6 nM (active)
